The values that follow come from PubChem BioAssay.

Active and inactive are the calls of the source. Unless noted, how the calls were made is not given here.

A short description of assay [1]: HepG2 liver cancer cell viability effects, profiling panel, resazurin fluorescence, 24 h, PK04 Diversity Set (AID 1172). Further: test concentration not given here. Particulars: higher = more signal.
A short description of assay [2]: basal S. cerevisiae growth modulation, no modifier, primary screen, OD600, strain BY4716, 24 h, basal condition (AID 1173). The conditions noted are these: OD600, 24 h, higher = more signal, called active from +8 up or from −8 down.
Assay [3] is described as follows: MM1S myeloma cell viability, profiling panel, resazurin fluorescence, basal, 24 h, PK04 Diversity Set (AID 1174).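 Further: MM1S multiple myeloma cell line; test concentration not given here.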 The conditions noted are these: higher = more signal, called active from +8 up or from −8 down. Background: The colour change of resazurin is a common sign of viable cells or microbes.
Assay [4] concerns the target Dihydroorotate dehydrogenase (quinone), mitochondrial (Plasmodium falciparum (isolate 3D7)) (UniProt Q08210). Briefly: PfDHODH enzyme inhibitors, primary screen, biochemical, C-terminal His tag, absorbance 600 nm (AID 1175).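 Further: recombinant parasite enzyme with a five histidine tag at its C terminus; test concentration not given here.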 The conditions noted are these: DCIP absorbance 600 nm, higher = more signal, called active from +8 up or from −8 down.
A short description of assay [5]: P. aeruginosa biofilm formation inhibitors, primary screen, strain PAO1, LB-PBS medium, absorbance 600 nm (AID 1176). Further: test concentration not given here. Particulars: P. aeruginosa PAO1 growth/biofilm, A600, 12 h; higher = more signal.
The nature of assay [6]: S. cerevisiae RM11-1a growth modifiers, primary screen, strain RM11-1a, OD600, basal, 24 h (AID 1177).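 Further: cultures grown under basal conditions with no added stressor; test concentration not given here.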 The conditions noted are these: OD600, 24 h, higher = more signal, called active from +8 up or from −8 down.
The nature of assay [7]: E. coli acrAB mutant growth effects, primary screen, E. coli filamentation inducers, strain DRC39, OD650, 24 h (AID 1178).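 Further: growth measured as culture turbidity by optical density at 650 nm; test concentration not given here.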 The conditions noted are these: higher = more signal, called active from +8 up or from −8 down.
Assay [8] can be described thus: E. coli acrAB mutant growth effects, primary screen, E. coli filamentation inducers, strain DRC39, OD650, 48 h (AID 1179).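 Further: screen aims at cell division blockers that make cells filament.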 Particulars: E. coli DRC39 delta-acrAB growth, higher = more signal, called active from +8 up or from −8 down.
Assay [9] in a line: RPMI8226 myeloma cell viability, profiling panel, resazurin fluorescence, basal, 24 h, PK04 Diversity Set (AID 1180).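 Further: RPMI8826 multiple myeloma cell line at 5000 cells per well; test concentration not given here.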 Particulars: higher = more signal.
Assay [10] concerns the target E3 ubiquitin-protein ligase XIAP (Homo sapiens) (UniProt P98170). Briefly: XIAP binders, primary screen, biophysical, small-molecule microarray, fluorescence 635 nm (AID 1181).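 Further: score merges 667 nm emission and signal to noise over triplicate slides.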 The conditions noted are these: small-molecule microarray binding, higher = more signal.

Sequence of E3 ubiquitin-protein ligase XIAP (Homo sapiens) (P98170 whole entry, looked up): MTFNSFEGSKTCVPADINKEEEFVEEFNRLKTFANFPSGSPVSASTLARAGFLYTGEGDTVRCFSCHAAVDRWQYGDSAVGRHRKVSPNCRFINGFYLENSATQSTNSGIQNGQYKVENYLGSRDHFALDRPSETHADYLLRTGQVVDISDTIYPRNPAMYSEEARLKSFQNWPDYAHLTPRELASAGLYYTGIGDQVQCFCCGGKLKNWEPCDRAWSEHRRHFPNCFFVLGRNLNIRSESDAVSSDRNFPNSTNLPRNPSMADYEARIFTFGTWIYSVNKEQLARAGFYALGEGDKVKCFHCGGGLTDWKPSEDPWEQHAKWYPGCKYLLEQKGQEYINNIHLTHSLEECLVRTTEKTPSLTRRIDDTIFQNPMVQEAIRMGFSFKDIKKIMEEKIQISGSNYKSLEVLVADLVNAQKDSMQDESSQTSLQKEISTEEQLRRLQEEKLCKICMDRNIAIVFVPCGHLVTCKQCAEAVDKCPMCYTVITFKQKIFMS
Sequence of Dihydroorotate dehydrogenase (quinone), mitochondrial (Plasmodium falciparum (isolate 3D7)) (Q08210 whole entry, looked up): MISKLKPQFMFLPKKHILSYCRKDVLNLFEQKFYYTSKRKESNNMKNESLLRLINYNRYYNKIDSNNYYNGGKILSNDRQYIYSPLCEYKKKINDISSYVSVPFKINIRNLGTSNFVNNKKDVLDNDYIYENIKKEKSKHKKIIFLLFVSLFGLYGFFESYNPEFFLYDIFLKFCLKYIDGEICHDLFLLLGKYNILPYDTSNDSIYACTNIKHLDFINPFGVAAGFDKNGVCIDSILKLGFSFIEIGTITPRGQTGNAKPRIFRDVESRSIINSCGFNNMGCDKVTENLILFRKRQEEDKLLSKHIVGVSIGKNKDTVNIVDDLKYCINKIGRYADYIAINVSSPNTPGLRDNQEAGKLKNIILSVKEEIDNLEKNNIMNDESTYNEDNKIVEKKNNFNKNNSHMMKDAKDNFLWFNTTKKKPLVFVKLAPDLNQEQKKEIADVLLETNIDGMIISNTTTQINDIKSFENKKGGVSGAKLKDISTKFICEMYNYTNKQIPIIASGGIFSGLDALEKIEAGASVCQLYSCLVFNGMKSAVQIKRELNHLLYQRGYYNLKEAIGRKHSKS

Regarding `C[C@@H]1NC(=O)C([C@@H](C)OCc2ccccc2)NC(=O)[C@@]23C(=O)N[C@@H](Cc4ccccc4)C2[C@H](C)[C@@]2(C)O[C@H]2C3/C=C/C/C=C\CNC1=O` (stereo not given in full), the z-score in assay [1] is -0.847; in assay [2] it was -0.399 (inactive); in assay [3] it was 0.026 (inactive); in [5], 0.625 (inactive); in assay [6], 0.533 (inactive); in assay [7], -0.602 (inactive). Further, the z-score in assay [8] is -0.426 (inactive); in assay [9] it was -0.104. Moreover, the composite z-score in assay [4] was -0.0288 (inactive); in [10], -0.291.
With `CC(C)[Si](C#CCCc1ccccc1)(O[C@H](c1ccccc1)c1cn(Cc2ccccc2)nn1)C(C)C`, the z-score is 1.5 in assay [1]; -8.07 (active) in assay [2]; -0.016 (inactive) in assay [3]; -0.206 (inactive) in assay [5]; 0.129 (inactive) in assay [6]; -0.0409 (inactive) in assay [7]. The z-score in assay [8] is 0.451 (inactive); in [9] it was -0.052. Further, the composite z-score in assay [4] was -0.262 (inactive); in assay [10], -0.0117.
Regarding `C=C(CCCC)/C(=C/C[C@H](OC(C)=O)c1cccc(OCCO)c1)c1cnc2ccccc2c1`, the z-score in assay [1] is 0.209; in [2], 1.13 (inactive); in assay [3] it was -0.117 (inactive); in assay [5] it was -0.693 (inactive); in assay [6], 1.75 (inactive); in assay [7], 0.5 (inactive). Besides, the results for the z-score in assay [8] and in assay [9] were 0.211 (inactive) and 0.814, respectively. Further, the composite z-score in [4] was -3.15 (inactive); in assay [10], -0.0448.
Turning to `COC(=O)[C@@]1(Cc2ccc(OC)cc2)[C@H]2c3cc(C(=O)N4CCCC4)n(Cc4c(CO)[nH]cc(C)c4=O)c3C[C@H]2CN1C(=O)c1ccccc1`, the z-score in assay [1] was 0.229; in [2], 0.684 (inactive); in [3], 0.421 (inactive); in [5], 0.548 (inactive); in [6], 0.124 (inactive); in assay [7], 0.153 (inactive). Also, the figures for the z-score in assay [8] and in assay [9] were 1.17 (inactive) and 0.572, respectively. Moreover, the composite z-score in assay [4] was -1.21 (inactive); in assay [10] it was 0.477.
On to `C=C(COC)/C(=C/C[C@H](OC(C)=O)c1ccccc1OCCO)c1cc(C(=O)OC)ccc1OC`, for which the z-score was -0.216 in assay [1]; -1.14 (inactive) in assay [2]; 0.181 (inactive) in assay [3]; -0.718 (inactive) in [5]; 0.0505 (inactive) in [6]; -0.474 (inactive) in assay [7]. For the same molecule, the z-score in assay [8] is -0.653 (inactive); in assay [9] it was -0.776. Moreover, the composite z-score in [4] was -1.68 (inactive); in assay [10], -0.239.
Regarding `COc1ccc(C(O)C2C=CC3C(=O)N(c4ccccc4)C(=O)C3N2Nc2ccc([N+](=O)[O-])cc2)c2ccccc12` (stereo not given), the z-score in assay [1] was 0.248; in assay [2], 0.0244 (inactive); in assay [3], -0.121 (inactive); in [5], 2.53 (inactive); in [6] it was 0.0842 (inactive); in [7], -0.901 (inactive). Also, the z-score in [8] is -0.219 (inactive); in assay [9], -0.322. Further, the composite z-score is 0.767 (inactive) in [4] and 0.312 in [10].
As for `COc1cc(CO)cc(I)c1O[C@H]1C=C(C(=O)NCCO)C[C@@H](NC2CCCCCC2)[C@@H]1O`, the z-score in [1] is 0.371; in [2] it was -4.02 (inactive); in assay [3] it was 0.115 (inactive); in assay [5], -0.896 (inactive); in assay [6], 0.77 (inactive); in [7], 0.901 (inactive). Also, the figures for the z-score in [8] and in [9] were 0.12 (inactive) and 0.215, respectively. In addition, the composite z-score is 1.11 (inactive) in assay [4] and -0.11 in assay [10].
For `COc1ccc([Si](C)(C)[C@H]2[C@H](CCO)O[C@@]3(C(=O)N(Cc4cccc(N(C=O)c5ccccc5)c4)c4ccccc43)[C@@H]2C)cc1`, the z-score in assay [1] was -1.85; in [2] it was 1.27 (inactive); in assay [3] it was -3.37 (inactive); in [5], 1.45 (inactive); in assay [6], 4.32 (inactive); in assay [7], 1.61 (inactive). Further, the z-score in [8] is 1.41 (inactive); in [9], -3.77. Besides, the composite z-score in assay [4] was 0.105 (inactive); in assay [10] it was 0.203.
In the case of `O=C1[C@H]2C=C(I)[C@H](C[C@@H]2OCCCCCCO)[C@@]12CO2`, the z-score is 0.21 in assay [1]; -1.77 (inactive) in assay [2]; -0.394 (inactive) in assay [3]; 1.13 (inactive) in [5]; -0.473 (inactive) in [6]; -0.875 (inactive) in assay [7]. Further, the results for the z-score in assay [8] and in assay [9] were -0.482 (inactive) and -0.658, respectively. Besides, the composite z-score is 0.742 (inactive) in [4] and -0.109 in assay [10].
As for `O=C1C2C=CC(C(O)C3CCCCC3)N(n3cnnc3)C2C(=O)N1Cc1ccccc1` (stereo not given), the z-score in assay [1] is -0.308; in [2], 0.161 (inactive); in assay [3], -0.196 (inactive); in assay [5] it was 0.561 (inactive); in assay [6], -0.618 (inactive); in assay [7] it was 0.386 (inactive). The z-score is 1.01 (inactive) in assay [8] and -0.513 in [9]. Moreover, the composite z-score in [4] was -0.016 (inactive); in assay [10], -0.0535.
On to `CN(C)CCCNC(=O)[C@@]1(Cc2ccccc2I)c2ccccc2C(=O)N(C2CCCCC2)[C@H]1c1ccc(CO)cc1`, for which the z-score in assay [1] is -6.39; in assay [2] it was -8.03 (active); in assay [3] it was -8.24 (active); in assay [5], 0.36 (inactive); in assay [6], 0.996 (inactive); in [7] it was 0.675 (inactive). Moreover, the results for the z-score in [8] and in assay [9] were -0.707 (inactive) and -6.58, respectively. Also, the composite z-score in assay [4] is 0.201 (inactive); in assay [10] it was 0.223.
